Experimental data from PubChem BioAssay AID1159580 (chemical genetic matrix, 2015).
“And” between values parts separate entries of the source, which are not always exact repeats. Equal entries are not always repeated. The campaign covered roughly 5,500 compounds. About 2,000 (36%) were called active. Inconclusive results (about 18%) are left out. Rule as the data show it: active = normalized growth mostly below about 0.91 (no sharp cut-off); inconclusive = no clear call, values can overlap the other calls; inactive = mostly above about 0.92. This is one part of the list.

Assay: chemical genetic growth profiling, strain panel (AID 1159580);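 also: tested at 20 µM; growth read once vehicle control cultures reached saturation at 30 °C; 1 = growth at the plate median or of vehicle wells; lower values mean less growth of the strain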
Settings: S. cerevisiae deletion strains, growth OD

Measured: normalized growth

COc1ccc(-c2cc(C(F)F)nn2-c2ccc(S(N)(=O)=O)cc2)cc1F
inactive: locus YAL013W, strain DEP1, stronger effect = lower value 1 | locus YAL021C, strain ccr4, stronger effect = lower value 0.991 | locus YAL026C, strain drs2, stronger effect = lower value 1.02 | locus YAL030W, strain snc1, stronger effect = lower value 1.01 | locus YBL061C, strain skt5, stronger effect = lower value 1 | locus YBR009C, strain hhf1, stronger effect = lower value 1 | locus YBR021W, strain FUR4, stronger effect = lower value 1.02 | locus YBR023C, strain chs3, stronger effect = lower value 0.992 | locus YBR171W, strain sec66, stronger effect = lower value 1.01 | locus YBR229C, strain ROT2, stronger effect = lower value 1.01 | locus YBR231C, strain swc5, stronger effect = lower value 1.01 | locus YBR279W, strain paf1, stronger effect = lower value 1 | locus YCL011C, strain gbp2, stronger effect = lower value 1.01 | locus YCL016C, strain dcc1, stronger effect = lower value 0.992 | locus YCL029C, strain bik1, stronger effect = lower value 1.01 | locus YCL069W, strain vba3, stronger effect = lower value 1 | locus YCR088W, strain abp1, stronger effect = lower value 1 | locus YDL005C, strain med2, stronger effect = lower value 1 | locus YDL035C, strain GPR1, stronger effect = lower value 1.02 | locus YDL040C, strain nat1, stronger effect = lower value 1.01 | locus YDL074C, strain BRE1, stronger effect = lower value 0.997 | locus YDL101C, strain DUN1, stronger effect = lower value 1 | locus YDL134C, strain PPH21, stronger effect = lower value 0.994 | locus YDL185W, strain tfp1, stronger effect = lower value 1.01 | locus YDL192W, strain arf1, stronger effect = lower value 1.01 | locus YDR001C, strain nth1, stronger effect = lower value 1.02 | locus YDR069C, strain doa4, stronger effect = lower value 1.01 | locus YDR101C, strain arx1, stronger effect = lower value 1.01 | locus YDR137W, strain rgp1, stronger effect = lower value 1.04 | locus YDR150W, strain NUM1, stronger effect = lower value 0.999 | locus YDR159W, strain sac3, stronger effect = lower value 1.01 | locus YDR162C, strain NBP2, stronger effect = lower value 0.988 | locus YDR195W, strain ref2 0.988 | locus YDR297W, strain sur2, stronger effect = lower value 1.01 | locus YDR318W, strain mcm21, stronger effect = lower value 1.02 | locus YDR334W, strain swr1, stronger effect = lower value 1.02 | locus YDR335W, strain msn5, stronger effect = lower value 1 | locus YDR388W, stronger effect = lower value 1.02 | locus YDR392W, strain spt3, stronger effect = lower value 0.922 | locus YDR502C, strain sam2, stronger effect = lower value 0.996 | locus YEL003W, strain gim4, stronger effect = lower value 1 | locus YEL037C, strain rad23, stronger effect = lower value 1.01 | locus YEL061C, strain CIN8 (second series), stronger effect = lower value 1.01 | locus YEL061C, strain CIN8, stronger effect = lower value 1 | locus YER015W, strain faa2, stronger effect = lower value 0.987 | locus YER016W, strain bim1, stronger effect = lower value 1 | locus YER110C, stronger effect = lower value 1.03 | locus YER111C, strain swi4, stronger effect = lower value 0.999 | locus YER155C, strain BEM2 (second series), stronger effect = lower value 0.887 | locus YER155C, strain BEM2, stronger effect = lower value 0.998 | locus YER167W, strain BCK2, stronger effect = lower value 1.01 | locus YFR010W, strain ubp6, stronger effect = lower value 1.02 | locus YGL078C, strain dbp3, stronger effect = lower value 0.996 | locus YGL086W, strain mad1, stronger effect = lower value 1.03 | locus YGL167C, strain pmr1, stronger effect = lower value 0.999 | locus YGL173C, strain kem1, stronger effect = lower value 0.998 | locus YGL227W, strain vid30, stronger effect = lower value 1.01 | locus YGL240W, strain doc1, stronger effect = lower value 0.961 | locus YGL248W, strain PDE1, stronger effect = lower value 0.997 | locus YGL253W, strain hxk2, stronger effect = lower value 1.01 | locus YGR078C, strain PAC10, stronger effect = lower value 0.994 | locus YGR135W, strain pre9, stronger effect = lower value 0.982 | locus YGR229C, strain SMI1, stronger effect = lower value 0.989 | locus YGR252W, strain gcn5, stronger effect = lower value 1.08 | locus YHR013C, strain ard1, stronger effect = lower value 1.06 | locus YHR027C, strain rpn1, stronger effect = lower value 1.01 | locus YHR030C, strain SLT2, stronger effect = lower value 1.01 and 1.05 | locus YHR079C, strain IRE1 (second series), stronger effect = lower value 1.02 | locus YHR079C, strain IRE1, stronger effect = lower value 1.06 | locus YHR094C, strain hxt1, stronger effect = lower value 1.01 | locus YHR129C, strain ARP1, stronger effect = lower value 1 | locus YHR142W, strain chs7, stronger effect = lower value 0.999 | locus YHR200W, strain rpn10, stronger effect = lower value 1.02 | locus YIL066C, strain RNR3, stronger effect = lower value 1.01 | locus YIL073C, strain SPO22, stronger effect = lower value 1.07 | locus YIL125W, strain kgd1, stronger effect = lower value 1.01 | locus YIR030C, strain dcg1, stronger effect = lower value 1.01 | locus YJL092W, strain hpr5, stronger effect = lower value 1 | locus YJL095W, strain BCK1 (second series), stronger effect = lower value 0.997 | locus YJL095W, strain BCK1, stronger effect = lower value 0.996 and 1.02 | locus YJL115W, strain asf1, stronger effect = lower value 1.01 | locus YJL129C, strain trk1, stronger effect = lower value 0.967 | locus YJL134W, strain LCB3, stronger effect = lower value 1 | locus YJL154C, strain vps35, stronger effect = lower value 0.999 | locus YJL164C, strain tpk1, stronger effect = lower value 0.992 | locus YJL166W, strain qcr8, stronger effect = lower value 0.984 | locus YJL168C, strain set2, stronger effect = lower value 1.02 | locus YJL187C, strain SWE1 (second series), stronger effect = lower value 0.995 | locus YJL187C, strain SWE1, stronger effect = lower value 1 | locus YJR043C, strain POL32, stronger effect = lower value 1.03 | locus YJR066W, strain TOR1, stronger effect = lower value 1.01
